Screening data (PubChem)
Shiga toxin inh = Shiga toxin inhibition. Vero cells, Shiga toxin protein synthesis inhibition reporter. inhibition, % at 38.7 µM. 290,000 tested, 9.2% active. AID 2315; in the data active = inhibition mostly above about 28%, no sharp cut-off; inactive = mostly below about 43%; also: 0% is about no effect
Pf growth 48h = inhibits P. falciparum growth in the first generation, 48 h; AID 504832; P. falciparum luciferase growth in erythrocytes, 48 h; Potency, µM (top dose mostly 28.7 µM), for the others: top-dose activity change, negative = inhibition, hits mostly inhibitors; 310,000 tested, 5.9% active; also: potency is read from the fitted curve at half-maximal effect; % is scaled to controls: 0 for no effect and ±100 for the full control effect
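Luminescence readout; reporter = integrated firefly luciferase in P. falciparum. RBC culture at 2% hematocrit, 0.1% parasitemia final, 37 C/5% CO2; decreased signal taken as growth inhibition.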
CHX counter = counter-screen hit for Shiga toxin inhibitors, cycloheximide | max response, % | cell reporter, cycloheximide protein synthesis inhibition counterscreen | 300,000 tested, 12% active | AID 2314; in the data active = max response mostly above about 13%, no sharp cut-off; inactive = mostly below about 14%; also: read at 38.3 µM for the half of the compounds with a filed dose; 0% is about no effect
Pf growth 96h = P. falciparum growth inhibition at 96 hours; 320,000 tested, 6.9% active; Potency, µM (doses to about 28.7 µM), without a hit: at the top dose activity change, negative = inhibition, most hits filed as inhibitors; P. falciparum luciferase reporter growth, 96 h; also: potency is read from the fitted curve at half-maximal effect; % is scaled to controls: 0 for no effect and ±100 for the full control effect
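Infected RBCs, 2% Hct / 0.05% parasitemia final; luciferase-reporter P. falciparum; cpd 96 h, 37 C, 5% CO2; luciferase detection reagent; luminescence.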
NS1 function inh = inhibitors of influenza NS1 protein function; 270,000 tested, 0.4% active; Potency, µM (series often up to 46.1 µM), for the others: at the highest dose activity, positive = more growth; calls by dose curve; also: potency is read from the fitted curve at half-maximal effect; actives are rising curves; nearly all actives have a fitted effect of over 50% in size
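Growth recovery, yeast-based: influenza A NS1 expressed in S. cerevisiae causes slow growth, and suppressors are detected by OD600. The parent strain without NS1 is used as positive control.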
* = called active by the depositor; ? = inconclusive; nt = no result shown; + = active, no number; [ ] = remark or other dose. Hits are enriched below; roughly 21% of the tested compounds scored in any of these assays. Unless noted, calls follow the shape of the dose curve; as a rule, active = well fitted inhibition curve with a large enough effect; inconclusive = small, poorly fitted or top-dose-only effect, or another doubt; inactive = no such curve, though single readings can be large or run the other way.

SMILES	Shiga toxin inh	Pf growth 48h	CHX counter	Pf growth 96h	NS1 function inh
O=C(NC(=S)Nc1ccccc1N1CCCC1)c1cccs1	55*	?	51*	?	9%
CCCCOc1ccc(Cc2cnc(N)nc2N)cc1	20	?	2	?	-2%
O=C(Nc1ccncc1)c1ccc(Cl)c(Cl)c1	28	?	13	2.9µM*	-63%
COc1ccc(NC2CCCN(C(=O)c3cc4ncccn4n3)C2)cc1 (centres undefined)	36*	-8%	25*	?	7%
CCC(=O)Nc1ccc(N2CCCCC2)cc1	65	nt	37*	17%	3%
Cc1cc(NC(=O)CN2CCCC(C)C2)no1 (centres undefined)	49*	70%	13*	19%	1%
O=C(CC1Sc2ncnn2C1=O)Nc1ccc(Br)cc1 (centres undefined)	-3	2%	-2	10µM*	-70%
O=C(COC(=O)CCC1CCCC1)Nc1cccc(S(=O)(=O)N2CCOCC2)c1	nt	?	nt	8%	nt
Cc1ccccc1OCCn1cnc2c(N)ncnc21	15	42%	11*	-29%	15%
C=Cn1nc(C)c2ccccc2c1=O	-10	33%	0	9%	0%
COc1ccc(C)cc1S(=O)(=O)N(CC(=O)Nc1cc([N+](=O)[O-])ccc1C)c1ccc(C)c(C)c1	5	10µM*	-3	?	7%
COc1ccc(C2C(C(C)=O)=C(O)C(=O)N2CCO)c(OC)c1 (centres undefined)	-15	5%	-4	12µM*	-2%
CCOc1ccc2[nH]c(=O)c(CN(CC3COCCO3)C(=O)c3ccc(C)cc3)cc2c1 (centres undefined)	-3	-14%	-1	141%	-1%
COc1ccc(C(=O)OCc2cc(C)ccc2C)cc1S(=O)(=O)N1CCCC1	nt	7.4µM*	nt	10µM*	nt
CCCCCCOC(=O)Nc1ccc(S(=O)(=O)Nc2cccc([N+](=O)[O-])c2)cc1	-10	-1%	7	-15%	8%
COc1cc(C(C)=O)ccc1COc1ccc(C(=O)OC(C)C(=O)NC(N)=O)cc1OC (centres undefined)	-7	8%	-1	21%	21%
Brc1ccc(-c2c[n+]3c(n2-c2ccccc2)SCC3)cc1	-4	?	-1	?	-1%
Cc1ccc(NC(=O)NCc2cccnc2)cc1	22	32%	19*	-6%	6%
Cc1ccc(S(=O)(=O)N(C)C)cc1NC(=O)COC(=O)C1CC(=O)N(c2ccc3c(c2)OCCO3)C1 (centres undefined)	nt	23%	nt	65%	nt
CCn1c(C2CCN(Cc3ccccc3)CC2)n[nH]c1=S	-9	10%	8	42%	nt
COc1ccc(C(C)=O)cc1CC(=O)Nc1ccccc1-c1ccccc1	-11	?	12	?	-3%
O=C(CC(=O)c1c(F)cccc1Cl)c1ccccc1O	52*	12µM*	55*	?	-110%
COc1ccc(-c2cc(C(=O)N(C)CCc3ccc(OC)c(OC)c3)c3ccccc3n2)cc1	-12	19%	-4	3%	10%
Cc1cc(C)nc(NC(=O)c2ccccc2O)n1	5	28%	4	0%	-44%
C#CC[N+]1(CC#Cc2ccccc2)CCOCC1	26	nt	16*	-14%	-8%
SMILES	Shiga toxin inh	Pf growth 48h	CHX counter	Pf growth 96h	NS1 function inh
O=C(CCC(=O)OCC(=O)c1ccc([N+](=O)[O-])cc1)Nc1ccccc1Cl	-15	?	-1	13µM*	11%
CCOC(=O)c1[nH]c(C)c(C(=O)Nc2ccccc2F)c1C	60*	70%	25*	?	-4%
NC(=O)CCCn1c(C(=O)c2cc(Cl)c(N)c(Cl)c2)c2ccc([N+](=O)[O-])cc2[n+]1[O-]	nt	?	nt	9.3µM*	nt
CC(=O)c1ccc(Sc2ccccc2)cc1	13	33%	19	21%	12%
O=C1O/C(=C/c2ccccc2)N=C1c1ccccc1	11	11%	-1	-7%	0%
CCCCNC(=O)[C@H]1N2C(=O)c3c(ccc(OC)c3OC)C2SC1(C)C (some centres undefined)	18	nt	-3	?	1%
Cc1ccc(S(=O)(=O)N2CCCCC2)c(C)c1NS(C)(=O)=O	-9	-5%	-4	?	3%
Cc1cccn2c(/C=N/OCc3cccc(F)c3)c(-c3ccc(Cl)cc3)nc12	-6	?	-4	?	13%
COc1cccc2cc(CC(=O)c3cc(C)ccc3C)c(=O)oc12	71*	?	28*	6%	-8%
CCn1c(CNC(=O)c2ccccc2Cl)cc2ccccc21	25	-23%	14	7%	-2%
CCCCNC(=O)C1c2cc(OC)c(OC)cc2C(=O)N(C)C1c1cccs1 (centres undefined)	-2	-6%	-1	2.1µM*	nt
CCOc1ccccc1N1CCN(C(=O)NCc2ccc(Cl)cc2)CC1	-1	-16%	-4	5%	-55%
COc1ccc(C(=O)NCC(=O)N/N=C(C)\C=C\c2ccccc2)cc1OC	-6	-22%	15	211%	nt
Cn1nnc2cc(C(=O)Nc3ccc4ccccc4c3)ccc21	108*	77%	36*	20%	0%
CCCC(=O)c1ccc(N2CCN(S(=O)(=O)c3ccccc3)CC2)c(F)c1	-5	?	1	24%	-8%
COc1ccccc1OC(C)C(=O)N1CCc2ccccc21 (centres undefined)	nt	10µM*	nt	-5%	nt
Cc1cc(NS(=O)(=O)c2ccc(NC(=O)/C=C/c3ccc(C)o3)cc2)nc(C)n1	4	14%	1	7.4µM*	10%
Cc1ccc(C)c(NC(=O)C(OC(=O)c2cc[n+]([O-])cc2)c2ccccc2)c1 (centres undefined)	nt	30%	nt	23%	nt
COc1cccc(/C=N/NC(=O)c2c(C)nc3ccc(Cl)cn23)c1O	6	9.3µM*	-1	2%	-26%
COc1ccccc1C(=O)N/N=C/C(C)=C/c1ccccc1	113	15%	19*	-6%	-35%
COc1ccc(C=NCC2OCCc3ccccc32)cc1OC (centres undefined)	1	-7%	8	2%	18%
Oc1ccc(/C=N/NC(=S)Nc2cccnc2)c(O)c1O	-3	?	-3	?	-1%
CCC(=O)c1ccc(N2CCN(C(=O)c3cccs3)CC2)c(F)c1	22	-4%	21*	?	-40%
Cc1cccc(N2CCN(S(=O)(=O)c3c(C)[nH]c(C)c3C(=O)N3CCCCC3)CC2)c1C	2	9.3µM*	-4	?	10%
O=C(Cc1cccs1)NNC(=O)C12CC3CC(CC(C3)C1)C2	34	10µM*	-3	-2%	nt
O=C(COc1ccc(Cl)cc1Cl)Nc1ccc(-c2ccc(N3CCOCC3)nn2)cc1	nt	26%	nt	?	nt
CC(C)[C@H](NC(=O)Nc1ccc(Oc2ccccc2)cc1)C(=O)O	-3	34%	1	52%	5%
Cc1csc(NC(=O)c2cc3ccccc3o2)n1	nt	37%	nt	91%	nt
N#C/C(=C\c1ccco1)C(=O)NCC1CCCO1 (centres undefined)	50*	44%	17*	12%	1%
